# Reference: ChEMBL document CHEMBL1201862, “PubChem BioAssay data set” (2004)
# Out of some 56,000 sequences screened, about 4,700 (8.4%) were called active. This is one part of a sample in which actives are shown more often than they occur. No stated cut-off is given here; in the data, active = GI50 up to about 1.1 µM and inactive = higher. Entries with a potency or affinity are not part of this list.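 Method: 48-hour compound exposure of cells in 96-well plates, five concentrations, linear interpolation of endpoints. GI50: concentration for 50% inhibition of growth.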
# Tested on: NCI-H460
# Assay: NCI tumour cell line growth inhibition, 48 h
row,Substance,GI50 [nM]
1,"cis-Bis[[(trimethylsilyl)methyl]amino]tetrachloroplatinum(IV), CHEMBL2146191",9770
2,"[Bis(aminomethyl)tetramethylenesilane]tetrachloropaltinum(IV), CHEMBL2146189",314
3,"[Bis(aminomethyl)dimethylsilane]tetrachloroplatinum(IV), CHEMBL2146190",577
4,"[Bis(aminomethyl)ethylmethylsilane]tetrachloroplatinum(IV), CHEMBL2146192",774
5,"[Bis(aminomethyl)pentamethylenesilane]tetrachloropaltinum(IV), CHEMBL2146204",206
6,"mu-(1,7-nanodiamine-N,N')bis-(cis-aminedichloroplatimum (II)), CHEMBL2146215",1610
7,"[Bis(aminomethyl)diethylsilane]tetrachloroplatinum(IV), CHEMBL2146203",438
8,"[Bis(aminomethyl)tetramethylenesilane]dichloropaltinum(II), CHEMBL2146205",2640
9,"[Bis(aminomethyl)pentamethylenesilane]dichloropaltinum(II), CHEMBL2146202",312
10,"[Bis(aminomethyl)dimethylsilane]dichloroplatinum (II), CHEMBL2146201",3370
11,"CISPLATIN, CHEMBL11359",579
